An excerpt weighted towards active compounds, which were near 7.9% of everything screened.
FMDV inh – blocks foot and mouth disease virus; Potency, µM (titrated, usually from 57.9 µM), inactives show top-dose activity change, negative = inhibition, most hits filed as inhibitors; 1.2% of 410,000 active; FMDV antiviral cell-based qHTS; calls by dose curve; tested in HEK293T cells; also: read-out not given here; potency is read from the fitted curve at half-maximal effect; nearly all actives have a fitted effect of over 45% in size
HCMV inh – inhibitors of human cytomegalovirus; 4.5% of 410,000 active; AID 1259415; activity change, negative = inhibition, % at 57.5 µM; HFF cells, HCMV-luciferase reporter, 72 h; active compounds read low; in the data active = activity change below about -60%; inconclusive = no clear call, values can overlap the other calls; inactive = above about -39%
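Compounds were evaluated in HFFs infected with an HCMV luciferase reporter virus (MOI 1 PFU/cell). Luciferase in lysates collected 72 h post infection served as the replication measure.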
Lassa entry inh – blocks Lassa virus binding to or entry into cells. Lassa virus pseudotype entry inhibition, cell reporter. Potency, µM (top dose mostly 37.9 µM), without a hit: at the highest dose activity change, negative = inhibition, hits mostly inhibitors. 1.2% of 300,000 active; calls by dose curve; tested in HEK293 cells; also: potency is read from the fitted curve at half-maximal effect; nearly all actives have a fitted effect of over 50% in size
Marburg entry inh – blocks Marburg virus binding to or entry into cells; AID 540276; Potency, µM (top dose mostly 37.8 µM), inactives show top-dose activity change, negative = inhibition, actives largely listed as inhibitors; 1.8% of 300,000 active; Marburg virus pseudotyped entry inhibition, cell reporter; calls by dose curve; tested in HEK293 cells; also: potency is read from the fitted curve at half-maximal effect
HCV inh – inhibitors of hepatitis C virus infection. Huh7.5.1 HCVcc-Cre infection, luciferase reporter, 44 h. Potency, µM (series often up to 41.8 µM), inactives show at the highest dose activity change, negative = inhibition, hits mostly inhibitors. 3.4% of 340,000 active; active = well fitted inhibition curve with a large enough effect; inconclusive = small, poorly fitted or top-dose-only effect, or another doubt; inactive = no such curve, though single readings can be large or run the other way; also: potency is read from the fitted curve at half-maximal effect
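Whole-lifecycle infectious HCVcc-Cre system; cells 1,000/well, compound then virus (~0.5 moi) added 4 h after plating, 44 h culture. Luciferase read 15 sec following 15 min substrate incubation, room temp.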
An asterisk follows results filed as active; ? = inconclusive; / = not tested or not shown; ! = repeats disagree; [ ] = another dose, or the depositor's remark. % is scaled to controls: 0 for no effect and ±100 for the full control effect.

SMILES	FMDV inh	HCMV inh	Lassa entry inh	Marburg entry inh	HCV inh
NC(=O)[C@@H]1CCCN1C(=O)CCN1Cc2ccccc2OC(c2ccccc2F)C1 (stereo not given in full)	-10.3%	/	/	/	/
O=S(=O)(O)c1cccnc1SCc1ccccc1	-7.9%	1.1	-0.9%[46.1 µM]	-3.2%[46.1 µM]	12.6%
CC1CN=C(c2cc(Cl)c(N)c(Cl)c2)c2c3ccc(C(F)(F)F)cc3nn21 (stereo not given)	/	63.3	/	/	/
Cc1ccccc1OCc1nnc(SCC(=O)Nc2ccc3c(c2)oc2ccccc23)n1C	16.7%	-1.2	-8.6%	13.2%	?
CC(C)(C)NC(=O)COC(=O)c1snc(C(=O)NC2CCCCC2)c1N	?	?	?	-13.2%	7.08µM*
O=C(COc1ccc(-n2ccnc2)cc1)Nc1cccc(F)c1	-21.9%	?	/	/	-26.1%
CC(=O)Nc1ccccc1NC(=O)C/C(C)=N/NC(=O)c1ccncc1	-17.4%	-88.6*	10.7%	-2.7%	24.3%
COc1cc(C[C@@H]2C(=O)OC[C@H]2Cc2ccc(OC)c(OC)c2)ccc1O	20µM*	-89.8*	/	/	?
COc1ccc(S(=O)(=O)NCC2CCCN(C(=O)c3ccco3)C2)cc1 (stereo not given)	66.4%	38.6	-0.8%	2.0%[46.1 µM]	5.7%
CCCc1cc2c(=O)c(-c3ccc4c(c3)OCCO4)coc2cc1OS(C)(=O)=O	-5.0%	-60.2*	?	?	10µM*
COc1cc(NC(=O)c2ccccn2)cc(OC)c1OC	6.3%	-33.4	?	0.5%	7.1%
O=C(Nc1ccc(S(=O)(=O)N2CCOCC2)cc1)C1CCN(S(=O)(=O)c2ccc(F)cc2)CC1	0.0%	-65.8*	-17.0%	-6.6%	?
O=C(N/N=C/c1cccc(Oc2ccccc2)c1)c1ccccc1Br	/	-90.8*	6.51µM*	?	11.2µM*
O=C(c1ccccc1C(=O)N1CCN(c2ccccc2)CC1)N1CCN(c2ccccc2)CC1	-23.5%	-14.0	?	-2.3%	2.1%
COCCN1C(=O)C(CC(=O)Nc2ccc(C(=O)O)cc2)SC1=Nc1ccccc1 (stereo not given)	-3.6%	-16.6	-0.1%	4.3%	7.4%
N#CCSc1ccccc1NC(=O)COC(=O)Cc1c[nH]c2ccccc12	0.6%	12.0	/	/	-1.3%
CCCCC(CC)CNC(=O)c1ccc2c(=O)n(Cc3ccc(OC)cc3)c(=O)[nH]c2c1 (stereo not given)	-21.1%	-20.6	12.4%[46.1 µM]	13.2%[46.1 µM]	/
Cc1[nH]c2ccccc2c1C(=O)CCl	25.1µM*	?	/	/	?
Cc1ccc(S(=O)(=O)c2nnn3c2nc(N2CCOCC2)c2ccccc23)cc1	-4.1%	8.9	/	/	11.2µM*
O=Cc1ccc(OCc2cccc(C(F)(F)F)c2)cc1O	4.4%	5.5	-3.9%[46.1 µM]	?	16.1%
Cc1ccc(S(=O)(=O)Cc2ccc(C(=O)N3CCCCCC3)o2)cc1	-14.0%	-62.9*	/	/	-13.7%
CN=C1S/C(=C\c2ccc(Cl)cc2)C(=O)N1C	17.7%	-11.8	25.8%	19.8%[46.1 µM]	11.2µM*
CCCc1nc2oc3c(NCCN(C)C)ncnc3c2c2c1CCCC2	-13.4%	33.8	16.4µM*	?	?
COc1cccc(-c2cnc3c(NC(C)=O)cc(-c4cccc(C(=O)NCCO)c4)cn23)c1	-13.7%	?	/	/	/
Cc1cccc(N2CCN(C(=O)C3(S(=O)(=O)c4ccc(Cl)cc4)CC3)CC2)c1C	-15.4%	?	/	/	?
SMILES	FMDV inh	HCMV inh	Lassa entry inh	Marburg entry inh	HCV inh
CC1C/C(=C\c2cccnc2)C(=O)/C(=C/c2cccnc2)C1 (stereo not given)	3.55µM*	-100.9*	2.91µM*	2.06µM*	?
Cc1cc(C)c(-c2noc(C(=O)OC(C)(C)C)c2C(=O)OC(C)(C)C)c(C)c1	?	13.1	-9.2%	-16.0%	-7.6%
CCCc1nc(NCc2ccncc2)c2nnn(Cc3ccccc3F)c2n1	?	-23.9	?	-18.8%	?
CN(Cc1ccco1)C(=O)c1cc(NC(=O)C2CCC2)c2c(c1)nc(-c1ccncc1)n2C	0.8%	/	/	/	/
CCS(=O)(=O)CCSc1nc(-c2ccc(Br)cc2)cc(-c2ccccc2)c1C#N	-24.5%	16.1	15.9%[46.1 µM]	/	/
C/C(=N\NC(=O)c1cccc(N/N=C(\C)c2ccco2)c1)c1ccco1	8.0%	-21.5	/	/	-18.9%
Cc1cccc2c(N3CCCC3)nc(CNS(=O)(=O)c3ccccc3Cl)nc12	-7.4%	/	/	/	/
COc1cc(C(=O)Nc2ccc3c(c2)CCN3C(C)=O)cc(OC)c1OC	9.9%	-74.3*	?	?	-29.0%
Cc1ccccc1OCC(=O)Nc1cccc(C(=O)O)c1	3.98µM*	-19.5	0.891µM*	?	0.9%
Cc1ccc(N(CN2C(=O)[C@H]3CC=CC[C@@H]3C2=O)C(=O)c2ccco2)cc1Cl	/	/	/	-20.5%	/
CCC1CN(C(=O)Nc2ccc(C)cc2)c2cc(C)ccc2O1 (stereo not given)	9.0%	-10.8	?	11.2µM*	?
C=CC[C@H](CC(=O)N(CCO)Cc1ccccc1)C(=O)N[C@H](COC(=O)[C@H](CC=C)CC(=O)OC(C)(C)C)Cc1ccccc1	0.0%	-27.4	/	/	11.2µM*
CC(C)N1C[C@@H](Sc2ccccn2)C[C@H]1C(=O)Nc1ccc2c(c1)Nc1ccccc1CC2	-6.2%	/	/	/	/
COc1cc(C=NNc2ncnc3c2cnn3-c2ccccc2)ccc1O	/	/	15.8µM*	/	/
CC(C)(C)c1ccc(-c2nnc(SCC(=O)Nc3sc4c(c3C#N)CCCC4)o2)cc1	5.1%	-101.6*	?	?	-15.6%
O=C(c1ccc(CSc2nc3ccncc3[nH]2)cc1)N1CCCCCC1	?	?	/	/	-29.3%
COc1cc(OC)cc(-c2nnc(SCC(=O)N(Cc3ccccc3)C(C)(C)C)o2)c1	-6.4%	-70.6*	-13.3%	?	-28.5%
COc1ccc(Cl)cc1NC(=O)NC(C)C	-8.9%	-100.8*	/	/	?
CCCOc1ccc(C(=O)Nc2cccc(NC(=O)c3ccc(Cl)cc3Cl)c2)cc1	-10.4%	-91.1*	-23.3%[46.1 µM]	/	/
Cc1ccc(S(=O)(=O)NC(C)(C)CSc2nnc(Nc3ccccc3)s2)cc1	?	-24.6	?	?	17.8µM*
O=C1COc2ccc(C(=O)CCl)cc2N1	25.1µM*	-10.3	-17.7%[46.1 µM]	?	?
O=C(/C=C/c1cn(-c2ccccc2)nc1-c1cccnc1)N1CCCCC1	?	-60.2*	/	/	?
O=C(N/N=C/c1ccccc1O)c1ccncc1	21.1%	12.4	/	/	?
CCOC(=O)c1ccc(NC(=O)CSc2nccn2-c2cc(C)cc(C)c2)cc1	?	-1.0	26.9%[46.1 µM]	/	/
CCCCCn1cc2c(c1-c1ccc(Br)cc1)c(=O)n(C)c(=O)n2C	-8.7%	-8.0	-1.5%[46.1 µM]	-17.4%[46.1 µM]	/
O=[N+]([O-])c1ccc(NN=C2CC3CCC2C3)c([N+](=O)[O-])c1 (stereo not given)	0.0%	11.4	/	/	/
CC(CNC(=O)c1ccc(CSc2nc3ccncc3n2Cc2cccc(F)c2)cc1)c1ccccc1 (stereo not given)	?	-70.2*	/	?	/
O=[N+]([O-])c1ccc(N/N=C2\CC3CC=CC23)cc1 (stereo not given)	39.9%	-12.7	/	/	22.4µM*
COc1cc(C2Oc3ccccc3C=C2[N+](=O)[O-])cc(OC)c1OC (stereo not given)	12.6µM*	-103.8*	/	/	?
